Test results taken from PubChem BioAssay (NCATS).
Records with an inconclusive call do not appear. The source made the active and inactive calls. The call rests on the fitted dose curve; in most records, active means well fitted curve in the direction sought with a large enough effect; inconclusive means small, poorly fitted or top-dose-only effect, or another doubt; inactive means no such curve, though single readings can be large; an effect the other way counts as inactive or inconclusive.

What was measured:
[1] = P-glycoprotein substrates identified in KB-8-5-11 adenocarcinoma cell line, qHTS therapeutic library screen (AID 1346987); further: nearly all actives have a fitted effect of over 65% in size; further: potency means the concentration at half of the fitted maximal effect
How it was run: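 KB-8-5-11: colchicine-selected sub-line of KB-3-1 over-expressing P-gp; assay medium lacked colchicine. 72 h drug exposure at 37 degree C, CellTiter-Glo.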

[2] = tested on: Zika virus NS2B-NS3 protease (linked construct); test: Primary screen NINDS Rhodamine qHTS for Zika virus inhibitors (AID 1347160); further: nearly all actives have a fitted effect of over 55% in size
How it was run: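 Kinetic fluorescence (Ex 480 nm, Em 540 nm) over 15 min with 1.5 microM Rhodamine110 peptide and 25 nM linked protease.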

[3] = biological target: Calcium and integrin-binding protein 1 (Homo sapiens) (UniProt Q99828); test: Primary qHTS for Identification of Calcium Integrin Binding Protein 1 (CIB1) Competitor (AID 1508620);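 further: GST tagged CIB1 binding a fluorescein labelled alphaIIb integrin peptide tracer; top concentration of the series differs between compounds; on the % scale 0 is the no-effect control and ±100 the full control effect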
How it was run: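 Fluorescence polarization competition: CIB1-GST (1 uM final) preincubated with compound 15 min at room temperature, then FITC-labeled alphaIIb peptide (100 nM final) added for another 15 min. Polarization read at Ex 480/Em 540.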

[4] = biological target: Glutathione peroxidase 1 (Homo sapiens) (UniProt P07203); test: Primary qHTS Assay for Inhibitors of Recombinant Selenoprotein Glutathione Peroxidase 1 (GPX1) (AID 1845191); further: nearly all actives have a fitted effect of over 65% in size
How it was run: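 Recombinant GPX1 (10 nM final) was preincubated with compound for 30 min at room temperature, then reacted with 1 mM GSH, 0.5 mM CHP, 0.5 mM NADPH and 100 nM glutathione reductase; NADPH fluorescence (340/450 nm) was read at 0 and 15 min.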

[5] = biological target: Phospholipid hydroperoxide glutathione peroxidase GPX4 (Homo sapiens) (UniProt P36969); test: Primary qHTS Assay for Inhibitors of Recombinant Selenoprotein Glutathione Peroxidase 4 (GPX4) (AID 1845192); further: on the % scale 0 is the no-effect control and ±100 the full control effect; nearly all actives have a fitted effect of over 65% in size
How it was run: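 GR-coupled readout: 100 nM GR, 1 mM GSH, 0.5 mM NADPH; NADPH fluorescence (ex 340/em 450 nm) read at t=0 and after 15 min RT. GPX4 200 nM, preincubated 30 min with compound; substrate 0.5 mM CHP.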

[6] = biological target: Luciferin 4-monooxygenase (Photinus pyralis) (UniProt P08659); test: Primary firefly luciferase (FLuc) qHTS assay for identification of artifact compounds. (AID 1845220); details: outcome: dose series up to 54.1 µM unless noted; further: nearly all actives have a fitted effect of over 60% in size
How it was run: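 In this counter-screen for luciferase artifacts, test compounds met substrate (10 uM each luciferin and ATP) before 10 nM enzyme started the reaction. Light output was measured 5 min later.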

[7] = tested on: Nanoluciferase (engineered Oplophorus gracilirostris luciferase); test: Primary Nanoluciferase (NLuc) qHTS assay for identification of artifact compounds. (AID 1845222);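 further: NLuc secreted into diluted conditioned medium of S16 cells; 0% = DMSO and -100% = no enzyme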
How it was run: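 Using secreted nanoluciferase in S16 culture medium (0.22 um filtered, 1:55 dilution), compounds were preincubated 15 min at RT. Signal was generated with Nano-Glo reagent (1:100) over 5 min.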

CRL-7250 = normal cell line; test: Cytotoxic Profiling of Annotated Libraries Using Quantitative High-Throughput Screening (AID 1296008); details: Five cell lines viability, CellTiter-Glo ATP luminescence, 48-72 h; max response: hits give low values; further: nearly all actives have a fitted effect of over 60% in size; further: potency means the concentration at half of the fitted maximal effect; on max response: on the % scale 0 is the no-effect control and ±100 the full control effect
How it was run: (§1)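 Compounds were pin-transferred onto cells and incubated 48 or 72 hr at 37 degree Celsius, 95% humidity. CellTiter-Glo was added, plates sat 10 min at room temperature, then ATP-coupled luminescence was imaged as the viability read-out.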

C33A = test: Primary qHTS to identify gynecologic anti-cancer compounds using libraries of approved drugs and bioactive compounds (AID 1345084); details: Gynecologic cancer cell panel viability, ATPlite luminescence, 48 h; series mostly up to 57.5 µM; further: nearly all actives have a fitted effect of over 55% in size; further: potency means the concentration at half of the fitted maximal effect
How it was run: (§2)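 Cells, 1,000 per well, plated 16 h, then exposed 48 h at 37 C to compounds. Viability by ATPlite luminescence after 15 min at room temperature.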

CAOV3 = test: as above; details: Gynecologic cancer cell panel viability, ATPlite luminescence, 48 h; series mostly up to 57.5 µM
How it was run: as §2

CASKI = test: as above; details: Gynecologic cancer cell panel viability, ATPlite luminescence, 48 h; series mostly up to 57.5 µM
How it was run: as §2

Es-2 = test: as above; details: Gynecologic cancer cell panel viability, ATPlite luminescence, 48 h; series mostly up to 57.5 µM
How it was run: as §2

HeLa = test: as above; details: Gynecologic cancer cell panel viability, ATPlite luminescence, 48 h; series mostly up to 57.5 µM
How it was run: as §2

Hek293T = test: as above; details: Gynecologic cancer cell panel viability, ATPlite luminescence, 48 h, control line for the selectivity index; series mostly up to 57.5 µM
How it was run: as §2

OV90 = test: as above; details: Gynecologic cancer cell panel viability, ATPlite luminescence, 48 h; series mostly up to 57.5 µM
How it was run: as §2

PA-1 = test: as above; details: Gynecologic cancer cell panel viability, ATPlite luminescence, 48 h; series mostly up to 57.5 µM
How it was run: as §2

Tov-21-G = test: as above; details: Gynecologic cancer cell panel viability, ATPlite luminescence, 48 h; series mostly up to 57.5 µM
How it was run: as §2

Tov112D = test: as above; details: Gynecologic cancer cell panel viability, ATPlite luminescence, 48 h; series mostly up to 57.5 µM
How it was run: as §2

NIH3T3 = test: Cytotoxic Profiling of Annotated Libraries Using Quantitative High-Throughput Screening (AID 1296008); details: Five cell lines viability, CellTiter-Glo ATP luminescence, 48-72 h; max response: hits give low values; further: nearly all actives have a fitted effect of over 60% in size; further: potency means the concentration at half of the fitted maximal effect; on max response: on the % scale 0 is the no-effect control and ±100 the full control effect
How it was run: as §1

JEG-3 = test: Primary qHTS to identify gynecologic anti-cancer compounds using libraries of approved drugs and bioactive compounds (AID 1345084); details: Gynecologic cancer cell panel viability, ATPlite luminescence, 48 h; series mostly up to 57.5 µM; further: nearly all actives have a fitted effect of over 55% in size; further: potency means the concentration at half of the fitted maximal effect
How it was run: as §2

Phospholipid hydroperoxide glutathione peroxidase GPX4 (Homo sapiens), sequence (P36969 whole entry, looked up): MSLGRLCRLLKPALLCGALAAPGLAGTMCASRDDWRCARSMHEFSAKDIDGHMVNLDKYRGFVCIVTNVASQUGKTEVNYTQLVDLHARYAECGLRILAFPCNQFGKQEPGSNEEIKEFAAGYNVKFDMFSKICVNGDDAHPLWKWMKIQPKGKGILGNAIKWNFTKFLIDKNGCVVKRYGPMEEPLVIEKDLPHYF
Glutathione peroxidase 1 (Homo sapiens), sequence (P07203 whole entry, looked up): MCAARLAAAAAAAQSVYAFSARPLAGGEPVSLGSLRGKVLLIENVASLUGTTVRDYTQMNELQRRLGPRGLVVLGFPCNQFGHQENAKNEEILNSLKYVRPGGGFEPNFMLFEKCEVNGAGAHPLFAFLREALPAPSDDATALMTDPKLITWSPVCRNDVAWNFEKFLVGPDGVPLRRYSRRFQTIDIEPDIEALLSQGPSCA
Calcium and integrin-binding protein 1 (Homo sapiens), sequence (Q99828 whole entry, looked up): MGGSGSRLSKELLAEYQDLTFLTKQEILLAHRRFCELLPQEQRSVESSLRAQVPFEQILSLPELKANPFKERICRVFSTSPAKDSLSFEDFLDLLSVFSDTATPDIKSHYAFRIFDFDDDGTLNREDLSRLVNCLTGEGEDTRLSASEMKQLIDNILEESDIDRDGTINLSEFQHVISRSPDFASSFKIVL

CC(=O)O[C@H]1C[C@@H](C)O[C@H]2O[C@@H]3CC4CC[C@@H]5C(CC[C@]6(C)[C@@H](C7=CC(=O)OC7)CC[C@]56O)[C@@]4(C=O)C[C@H]3O[C@]21O (stereo partly drawn)
active: Potency [1] 86.2 nM | Potency (CRL-7250) 43.2 nM | Potency (C33A) 100 nM | Potency (CAOV3) 282 nM | Potency (CASKI) 562 nM | Potency (Es-2) 126 nM | Potency (HeLa) 126 nM | Potency (Hek293T) 158 nM | Potency (OV90) 562 nM | Potency (PA-1) 126 nM | Potency (Tov-21-G) 100 nM | Potency (Tov112D) 100 nM
inactive: Potency [2] | Potency [3] | Potency [4] | Potency [5] | outcome [6] | Potency [7]

CC(=O)C1CCC2C3CCC4C[C@@H](O)CCC4(C)C3CCC12C (stereo partly drawn)
inactive: Potency [3] | Potency [4] | Potency [5] | outcome [6] | Potency [7] | max response (CRL-7250) 3.25% | outcome (NIH3T3) | Potency (C33A) | Potency (CAOV3) | Potency (CASKI) | Potency (Es-2) | Potency (HeLa) | Potency (Hek293T) | Potency (JEG-3) | Potency (OV90) | Potency (PA-1) | Potency (Tov-21-G) | Potency (Tov112D)

CN1C(=O)C(Cc2ccc3ccccc3c2)N=C(c2ccc(O)cc2)c2cc(Cl)ccc21 (stereo not drawn)
inactive: Potency [3] | Potency [4] | Potency [5] | outcome [6] | Potency [7] | max response (CRL-7250) -21.8% | max response (NIH3T3) -0.878% | Potency (C33A) | Potency (CAOV3) | Potency (CASKI) | Potency (Es-2) | Potency (HeLa) | Potency (Hek293T) | Potency (JEG-3) | Potency (OV90) | Potency (PA-1) | Potency (Tov-21-G) | Potency (Tov112D)

c1ccc(C2(c3ccccc3)OC[C@@H]([C@H]3CCCCN3)O2)cc1
inactive: Potency [2] | Potency [3] | Potency [4] | Potency [5] | outcome [6] | Potency [7] | max response (CRL-7250) -2.49% | max response (NIH3T3) 0.771% | Potency (C33A) | Potency (CAOV3) | Potency (CASKI) | Potency (Es-2) | Potency (HeLa) | Potency (Hek293T) | Potency (JEG-3) | Potency (OV90) | Potency (PA-1) | Potency (Tov-21-G) | Potency (Tov112D)

Oc1ccc2c(c1)C13CCCC[C@H]1[C@@H](C2)N(CC1CCC1)CC3
inactive: Potency [2] | Potency [3] | Potency [4] | Potency [5] | outcome [6] | Potency [7] | max response (CRL-7250) -16.2% | max response (NIH3T3) -7.5% | Potency (C33A) | Potency (CAOV3) | Potency (CASKI) | Potency (HeLa) | Potency (Hek293T) | Potency (JEG-3) | Potency (Tov-21-G) | Potency (Tov112D)

C[C@H]1CN(CC[C@H](O)C2CCCCC2)CC[C@@]1(C)c1cccc(O)c1
inactive: Potency [1] | Potency [3] | Potency [4] | Potency [5] | outcome [6] | Potency [7] | max response (CRL-7250) 4.91% | max response (NIH3T3) -4.6% | Potency (C33A) | Potency (CAOV3) | Potency (CASKI) | Potency (Es-2) | Potency (HeLa) | Potency (Hek293T) | Potency (JEG-3) | Potency (OV90) | Potency (PA-1) | Potency (Tov-21-G) | Potency (Tov112D)
